Measured values reported in PubChem BioAssay AID2553 (Johns Hopkins Ion Channel Center, 2010).
Out of some 310,000 compounds screened, about 3,300 (1.1%) were called active. The sample holds actives, similar compounds and a random draw of the others, so the mix is not that of the screen.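 The calls were made as follows: active = B-score under library mean minus 3 SD, initial fluorescence not abnormally high, positive integrated signal ratio; inactive = the rest.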

Target: Short transient receptor potential channel 6 (Mus musculus) (UniProt Q61143)
Experiment: mouse TRPC6 channel inhibitors, primary screen, cell-based, HEK293, membrane potential dye (AID 2553);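 as to B-score: B-score derived from integrated fluorescence ratio over the kinetic read; more negative B-score means stronger inhibition of depolarization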
Details: ACh-evoked depolarization, at 10 µM; active compounds read low

Sequence of Short transient receptor potential channel 6 (Mus musculus) (Q61143 whole entry, looked up): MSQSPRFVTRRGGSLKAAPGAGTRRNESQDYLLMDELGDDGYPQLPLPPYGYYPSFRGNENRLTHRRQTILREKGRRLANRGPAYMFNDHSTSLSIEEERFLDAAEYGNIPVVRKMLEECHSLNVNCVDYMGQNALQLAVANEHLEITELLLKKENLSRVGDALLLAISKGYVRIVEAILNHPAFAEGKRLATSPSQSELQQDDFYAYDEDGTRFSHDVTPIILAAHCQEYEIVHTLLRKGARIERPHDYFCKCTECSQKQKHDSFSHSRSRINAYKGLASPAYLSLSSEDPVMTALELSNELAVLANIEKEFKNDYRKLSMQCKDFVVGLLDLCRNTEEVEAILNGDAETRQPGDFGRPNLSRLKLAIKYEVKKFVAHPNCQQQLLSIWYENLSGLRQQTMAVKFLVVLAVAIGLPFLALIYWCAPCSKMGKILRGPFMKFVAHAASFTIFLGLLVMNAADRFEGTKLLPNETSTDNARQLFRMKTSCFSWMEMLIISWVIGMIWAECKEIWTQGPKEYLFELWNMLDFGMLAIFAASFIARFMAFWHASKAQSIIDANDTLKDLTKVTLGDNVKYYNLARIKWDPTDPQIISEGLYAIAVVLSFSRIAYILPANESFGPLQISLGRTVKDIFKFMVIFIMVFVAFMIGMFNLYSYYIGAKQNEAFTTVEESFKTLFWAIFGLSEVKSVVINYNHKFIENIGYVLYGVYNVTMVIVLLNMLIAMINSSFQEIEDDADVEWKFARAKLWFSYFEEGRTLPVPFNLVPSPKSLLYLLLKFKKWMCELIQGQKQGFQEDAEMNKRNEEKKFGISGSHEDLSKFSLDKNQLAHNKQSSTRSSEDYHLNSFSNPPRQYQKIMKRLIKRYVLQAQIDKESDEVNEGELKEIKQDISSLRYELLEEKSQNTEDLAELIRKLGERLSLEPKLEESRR

Row | SMILES | B-score
1 | COc1ccc(NC(=O)CN(C)C(=O)c2ccc(COc3ccccc3)o2)cc1 | inactive
2 | COc1ccc2c(c1)C=CC1(O2)N(CCO)c2ccccc2C1(C)C (stereo not given) | inactive
3 | O=C1c2ccccc2C(=O)c2c1cccc2N1CCN(CCO)CC1 | -11.5 (active)
4 | CCC(C)(C)NC(=O)CN(C(=O)CCC(=O)Nc1nccs1)c1ccc2c(c1)OCO2 | -5.2 (active)
5 | CCCCOc1ccc(CSC(=N)N)cc1[N+](=O)[O-] | -6.92 (active)
6 | CC(Nc1nc(N2CCOCC2)nc2ccccc12)c1ccccc1 (stereo not given) | inactive
7 | CCOC(=O)c1sc(N(Cc2ccccc2)C(=O)CN2C(=O)CN(C)C2=O)nc1C | inactive
8 | O=C(CNCCC1=CCCCC1)Nc1ccccc1N1CCCCCC1 | inactive
9 | CCN(CC)S(=O)(=O)c1ccc(N2CC(C(=O)NCc3cccnc3)CC2=O)cc1 (stereo not given) | -6.5 (active)
10 | CCn1c(SCC(=O)Nc2ccc(Br)cc2)nc2sc3c(c2c1=O)CCN(C)C3 | inactive
11 | Cc1cc(OCC(=O)N(C)c2c(N)n(Cc3ccccc3)c(=O)[nH]c2=O)c(C(C)C)cc1Cl | inactive
12 | CCCCN(CCCC)CC(O)Cn1c2ccccc2c(=O)c2ccccc21 (stereo not given) | -5.74 (active)
13 | CCCCNc1nc2ccccc2nc1NS(=O)(=O)c1cccs1 | inactive
14 | O=C(c1cnc(Cl)c(Cl)c1)N1CCN(S(=O)(=O)c2ccc(F)cc2)CC1 | inactive
15 | CCOC(=O)c1sc2nc(CSc3ccccc3)[nH]c(=O)c2c1C | inactive
16 | CCC(c1nnnn1C1CCCC1)N1CCN(C(=O)c2ccco2)CC1 (stereo not given) | inactive
17 | O=S(=O)(Nc1ccccc1Br)c1cccs1 | inactive
18 | COc1ccc(-c2nonc2NC(=O)c2oc3ccc(F)cc3c2C)cc1OC | inactive
19 | CCC(=O)NC(Nc1nc2ccc(C)cc2s1)(C(=O)OC)C(F)(F)F (stereo not given) | inactive
20 | CCOc1ccccc1NC(=S)N1CCN(c2cccc(C)c2C)CC1 | inactive
21 | Cc1cc(Nc2ccc(Cl)cc2)nc(N2CCOCC2)n1 | inactive
22 | COc1cc(NC(=O)CCS(=O)(=O)c2ccc3c(c2)oc(=O)n3C)cc(OC)c1 | inactive
23 | CN(C(=O)COc1nnc(-c2cccs2)c(-c2cccs2)n1)c1ccccc1 | inactive
24 | Cc1ccc(Oc2nc(-c3ccccn3)nc3ccccc23)cc1 | inactive
25 | CC(C)C(c1nnnn1C1CCCCC1)N1CCN(C(=O)c2ccco2)CC1 (stereo not given) | inactive
26 | O=C(Nc1ccc(Br)cc1F)C1CC(=O)N(C2CCCCC2)C1 (stereo not given) | inactive
27 | CC(=O)c1ccc(S(=O)(=O)Nc2ccc(C(=O)NCC(c3ccccc3)N(C)C)cc2)cc1 (stereo not given) | inactive

Row | SMILES | B-score
28 | Clc1cc(NC2CCCCC2)ncn1 | inactive
29 | CCCCc1nc(NCCN)c(C#N)c2c1CSC(C)(C)C2 | -5.09 (active)
30 | Cc1cccc(-[n+]2c(-c3cccc(Br)c3)[nH]c3nc4ccccc4nc32)c1 | -6.45 (active)
31 | O=C(CN1CCCCCC1)N1c2ccccc2Sc2ccc(C(F)(F)F)cc21 | -5.15 (active)
32 | CCCCN(C)CCCNC(=O)c1cc(-c2cccs2)nc2ccccc12 | -6.6 (active)
33 | CCOC(=O)C1=C(CSc2nnnn2C)N(C)C(=O)NC1c1ccccc1 (stereo not given) | inactive
34 | Cc1nnc(SCC(=O)NCCOc2ccc(Cl)cc2)n1-c1ccccc1 | inactive
35 | Cc1c(C(=O)c2cccc([N+](=O)[O-])c2)c2ccccn2c1CCC#N | inactive
36 | CCOc1ccc(NC(=O)CSc2nncn2C)cc1 | inactive
37 | COc1cccc(NC(=O)Nc2nnc(N3CCCCC3C)s2)c1 (stereo not given) | inactive
38 | COCCCNCCOCCOc1ccc(Cl)cc1Br | inactive
39 | Cc1cccn2c(=O)c3cc(C(=O)NCCN4CCOCC4)c(=N)n(Cc4cccnc4)c3nc12 | inactive
40 | O=C(O)C1CCCCC1C(=O)N1CCN(S(=O)(=O)c2ccc(F)cc2)CC1 (stereo not given) | inactive
41 | O=C(NCc1ccccc1Cl)C(=O)NCC1CCCN1S(=O)(=O)c1cccs1 (stereo not given) | inactive
42 | CCOc1ccccc1N1CCN(C(=O)c2ccc3[nH]c(C)c(C)c3c2)CC1 | inactive
43 | COc1cccc(NC(=O)C/C(C)=N/NC(=O)C2CCCCC2)c1 | inactive
44 | Cc1cc(C)c2nc3nc(C)cc(C)c3c(N)c2c1 | -5.04 (active)
45 | O=C(Nc1cccc(Cl)c1)c1cc([N+](=O)[O-])ccc1N1CCN(CCO)CC1 | inactive
46 | O=C(CCN1CCCCC1)N=Nc1c(O)[nH]c2ccccc12 | inactive
47 | CCOC(=O)N1CCN(C(=S)Nc2ccc(C)cc2C)CC1 | inactive
48 | CCN1CCN(c2c(Cl)cccc2NC(=O)c2ccc(Br)o2)CC1 | -12.2 (active)
49 | CCC(=O)N1CCCc2ccccc21 | inactive
50 | COc1ccc(C(=O)N/N=c2\oc3ccccc3cc2C(N)=O)cc1 | inactive
51 | C/C(=N\Nc1nc2ccccc2[nH]1)c1cccs1 | -13.6 (active)
52 | COc1ccccc1OCC(O)CN1CCOCC1 (stereo not given) | inactive
53 | COc1ccc(CC(=O)N[C@@H](CCSC)c2nc3ccccc3[nH]2)cc1 | inactive
54 | CC(C)(C)n1nnnc1C(c1ccc(Cl)cc1)N1CCSCC1 (stereo not given) | inactive

Row | SMILES | B-score
55 | C=C(C)c1cccc(C(C)(C)NC(=O)NC2CCCC2)c1 | inactive
56 | COc1ccc(Br)cc1/C=N/Nc1ccc(Cl)c(C(=O)O)c1 | inactive
57 | CC(C)Cc1nc(N2CCOCC2)c(C#N)c2c1CCC2 | inactive
58 | COc1ccccc1C(=O)Nc1ccc(Nc2ccccc2)cc1 | inactive
59 | Cc1ccc(NC(=S)N(CCN2CCCCC2)Cc2ccco2)cc1C | inactive
60 | COC(=O)c1ccc(CNC(=O)C2CCC(=O)N(Cc3ccccn3)C2)cc1 (stereo not given) | inactive
61 | Cc1cccc(NS(=O)(=O)c2ccc(-c3cnc(C4CC4)o3)cc2)c1 | inactive
62 | CCNC(=O)Nc1ccc(S(=O)(=O)Nc2cnc(C)nc2C)cc1 | inactive
63 | CC(C)(C)NCc1cc(Br)ccc1OC1CCCC1 | -6.86 (active)
64 | Cc1ccc(S(=O)(=O)N(c2cccc(C)c2)C2CCS(=O)(=O)C2)cc1 (stereo not given) | inactive
65 | Cn1c(=O)n(C)c2cc(C(=O)Nc3ccc(Br)cc3)ccc21 | inactive
66 | O=C1c2ccccc2C(=O)c2c1cccc2N1CCN(C/C=C/c2ccccc2)CC1 | inactive
67 | CCc1ccc(C(=O)NNC(=O)C2CCN(c3ncnc4sc(C)c(C)c34)CC2)cc1 | inactive
68 | COC(=O)[C@@H]1C[C@H]2CC[C@H](O)C[C@H]2N1Cc1ccc(N2CCN(C)CC2)cc1 | inactive
69 | Cc1cccc(NC(=S)Nc2ccc(Br)cc2)c1 | inactive
70 | COc1ccc(CCN2C(=O)CC(N3CCC(C(N)=O)CC3)C2=O)cc1OC (stereo not given) | inactive
71 | Cc1ccc(CN2CCN(Cc3ccc4ncccc4c3)CC2CCO)cc1 (stereo not given) | inactive
72 | Cc1nc2ccc(C(=O)N3CCN(c4ccccc4)CC3)cc2s1 | inactive
73 | Cc1nnc(C)n1/N=C/c1ccc(C(C)C)cc1 | inactive
74 | CCC(C)(C)NC(=O)C(c1ccc(OC)cc1)N(C(=O)CCC(=O)Nc1cc(C)on1)c1ccc(OC)cc1OC (stereo not given) | inactive
75 | COc1ccc(/C=C/C(=O)OCC(=O)NCc2cccs2)cc1OC | inactive
76 | CN1CCN(c2ccc(NC(=O)c3ccccc3)cc2)CC1 | inactive
77 | CCN(CCCNC(=O)c1ccc2c(c1)NC(=O)CN2C)c1cccc(C)c1 | inactive
78 | CCOC(=O)c1sc2nc(C)[nH]c(=O)c2c1C | inactive
79 | CCCCc1cc2c(s1)CCCC/C2=N/O | inactive
80 | CCOC(=O)N1CCN(C(=O)COc2ccc(Cl)cc2C)CC1 | inactive
81 | CCOc1nc(NCCN2CCOCC2)nc(Nc2ccc(C)cc2)n1 | -5.49 (active)

Row | SMILES | B-score
82 | Cc1cc(N2CCN(S(=O)(=O)c3ccc(C)c(C)c3)CC2)c2ccccc2n1 | -5.95 (active)
83 | O=C(COC(=O)CC1CC2CCC1C2)NC(=O)NC1CCCC1 (stereo not given) | inactive
84 | CS(=O)(=O)N(CC(O)Cn1c2ccccc2c2ccccc21)c1cccc2ccccc12 (stereo not given) | inactive
85 | Cc1nc(-c2ccccc2)sc1C1(C)CC(c2cccnc2)=NO1 (stereo not given) | inactive
86 | NNC(=O)C1CCCn2c1nc1sc3c(c1c2=O)CCCC3 (stereo not given) | inactive
87 | Cc1cc(OCCCCOc2ccc(C#N)cc2)ccc1[N+](=O)[O-] | inactive
88 | COc1ccc(Cn2c(-c3ccc(Cl)cc3)c[n+]3ccccc23)cc1 | -7.95 (active)
89 | Cc1cc(OCc2ccc(C(=O)Nc3ccc(C(=O)O)cc3)o2)ccc1Cl | inactive
90 | C=C(C)c1cccc(C(C)(C)NC(=O)NCCN(CC)CC)c1 | -8.39 (active)
91 | CC(=O)c1cc(C#N)c(SCC(=O)Nc2nccs2)nc1C | inactive
92 | CCOc1ccc(Nc2nc(Cl)nc(N3CCN(c4ccc(OC)cc4)CC3)n2)cc1 | inactive
93 | CCc1ccc(-c2cc(C(=O)NN3CCN(C)CC3)c3ccccc3n2)cc1 | -5.25 (active)
94 | C=CCOc1ccc(/C=C/C(=O)OCC(=O)NC2CCCCCC2)cc1 | inactive
95 | CCN(Cc1ccncc1)C(=O)c1cccc(S(=O)(=O)N2CCOCC2)c1 | inactive
96 | Cn1c(=NC(=O)c2ccco2)sc2cccc(F)c21 | inactive
97 | COc1cccc(CC(=O)N2CCCC(CCC(=O)N3CCN(c4ccccn4)CC3)C2)c1 (stereo not given) | inactive
98 | Nc1nc(-c2ccccc2)cc(-c2ccccc2)n1 | inactive
99 | Cc1c(Br)ccc(NC(=O)COc2ccccc2C(N)=O)c1C | inactive
100 | CC(Nc1nc(N2CCCC2)nc2ccccc12)c1ccccc1 (stereo not given) | -6.87 (active)
101 | COc1cc(OC)cc(C(=O)NCCCn2ccnc2)c1 | inactive
102 | O=C(NNS(=O)(=O)c1ccccc1)c1cnn(-c2ccc(Cl)cc2)c1C(F)(F)F | inactive
103 | Cc1nc(C(=O)Nc2ccc(Cl)cc2)sc1C1(C)CC(c2ccccc2)=NO1 (stereo not given) | inactive
104 | CC1CN(C(=O)c2cc(COc3c(F)cccc3F)on2)CCN1C (stereo not given) | inactive
105 | Cc1ccc2nc(C)c3c(c2c1)N(c1ccccc1)CC3 | -8.61 (active)
